Test results: PubChem BioAssay AID1159580 (chemical genetic matrix, 2015)
The whole screen tested about 5,500 compounds, of which about 2,000 (36%) were called active. Inconclusive results (about 18%) are left out. Rule as the data show it: active = normalized growth mostly below about 0.91 (no sharp cut-off); inconclusive = no clear call, values can overlap the other calls; inactive = mostly above about 0.92. This is one part of the list.

Assay: chemical genetic growth profiling, strain panel (AID 1159580);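 also: tested at 20 µM; growth read once vehicle control cultures reached saturation at 30 °C; 1 = growth at the plate median or of vehicle wells; lower values mean less growth of the strain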
Settings: growth OD

Measured: normalized growth

Cc1cccc(C)c1NC(=O)C1CCCCN1C (configuration not stated)
inactive: S. cerevisiae deletion strains, locus YJR075W, strain HOC1, active compounds read low 1 | S. cerevisiae deletion strains, locus YKL009W, strain mrt4, active compounds read low 1.04 | S. cerevisiae deletion strains, locus YKL068W, active compounds read low 0.999 | S. cerevisiae deletion strains, locus YKL085W, strain MDH1 (second series), active compounds read low 1 | S. cerevisiae deletion strains, locus YKL085W, strain MDH1, active compounds read low 1 | S. cerevisiae deletion strains, locus YKL160W, strain elf1, active compounds read low 0.994 | S. cerevisiae deletion strains, locus YKL190W, strain CNB1, active compounds read low 0.982 | S. cerevisiae deletion strains, locus YKR001C, strain vps1, active compounds read low 1.01 | S. cerevisiae deletion strains, locus YKR026C, strain gcn3, active compounds read low 0.979 | S. cerevisiae deletion strains, locus YKR091W, strain srl3, active compounds read low 0.994 | S. cerevisiae deletion strains, locus YLL001W, strain dnm1, active compounds read low 0.99 | S. cerevisiae deletion strains, locus YLL026W, active compounds read low 0.991 | S. cerevisiae deletion strains, locus YLL041C, strain sdh2, active compounds read low 1 | S. cerevisiae deletion strains, locus YLR027C, strain aat2, active compounds read low 0.992 | S. cerevisiae deletion strains, locus YLR039C, strain RIC1, active compounds read low 1.01 | S. cerevisiae deletion strains, locus YLR058C, strain SHM2, active compounds read low 1 | S. cerevisiae deletion strains, locus YLR102C, strain apc9, active compounds read low 1.02 | S. cerevisiae deletion strains, locus YLR113W, strain HOG1, active compounds read low 1.01 | S. cerevisiae deletion strains, locus YLR221C, strain rsa3, active compounds read low 0.996 | S. cerevisiae deletion strains, locus YLR258W, strain gsy2, active compounds read low 0.991 | S. cerevisiae deletion strains, locus YLR262C, strain YPT6 (second series), active compounds read low 0.986 | S. cerevisiae deletion strains, locus YLR262C, strain YPT6, active compounds read low 0.996 | S. cerevisiae deletion strains, locus YLR268W, strain sec22, active compounds read low 1.02 | S. cerevisiae deletion strains, locus YLR320W, strain mms22, active compounds read low 0.976 | S. cerevisiae deletion strains, locus YLR330W, strain CHS5, active compounds read low 1.01 | S. cerevisiae deletion strains, locus YLR342W, strain FKS1 (second series), active compounds read low 1.03 | S. cerevisiae deletion strains, locus YLR342W, strain FKS1, active compounds read low 0.992 | S. cerevisiae deletion strains, locus YLR357W, strain rsc2, active compounds read low 0.972 | S. cerevisiae deletion strains, locus YLR370C, strain arc18, active compounds read low 0.978 | S. cerevisiae deletion strains, locus YLR371W, strain rom2, active compounds read low 1.02 | S. cerevisiae deletion strains, locus YLR384C, strain iki3, active compounds read low 0.985 | S. cerevisiae deletion strains, locus YLR418C, strain cdc73, active compounds read low 1.03 | S. cerevisiae deletion strains, locus YML016C, strain PPZ1, active compounds read low 1 | S. cerevisiae deletion strains, locus YML032C, strain rad52, active compounds read low 0.998 | S. cerevisiae deletion strains, locus YML120C, strain ndi1, active compounds read low 0.987 | S. cerevisiae deletion strains, locus YML124C, strain tub3, active compounds read low 1.02 | S. cerevisiae deletion strains, locus YMR058W, strain fet3, active compounds read low 0.988 | S. cerevisiae deletion strains, locus YMR078C, strain ctf18, active compounds read low 1.01 | S. cerevisiae deletion strains, locus YMR125W, strain sto1, active compounds read low 0.98 | S. cerevisiae deletion strains, locus YMR129W, active compounds read low 0.995 | S. cerevisiae deletion strains, locus YMR205C, strain PFK2, active compounds read low 0.976 | S. cerevisiae deletion strains, locus YMR223W, strain ubp8, active compounds read low 0.998 | S. cerevisiae deletion strains, locus YMR231W, strain pep5, active compounds read low 0.985 | S. cerevisiae deletion strains, locus YMR263W, strain SAP30, active compounds read low 0.997 | S. cerevisiae deletion strains, locus YMR307W, strain GAS1, active compounds read low 0.985 | S. cerevisiae deletion strains, locus YNL067W, strain RPL9B, active compounds read low 0.996 | S. cerevisiae deletion strains, locus YNL071W, strain lat1, active compounds read low 0.989 | S. cerevisiae deletion strains, locus YNL128W, strain TEP1, active compounds read low 1.01 | S. cerevisiae deletion strains, locus YNL153C, strain GIM3, active compounds read low 1.01 | S. cerevisiae deletion strains, locus YNL183C, strain NPR1, active compounds read low 0.963 | S. cerevisiae deletion strains, locus YNL209W, strain ssb2, active compounds read low 0.987 | S. cerevisiae deletion strains, locus YNL233W, strain BNI4, active compounds read low 1.01 | S. cerevisiae deletion strains, locus YNL248C, strain rpa49, active compounds read low 0.976 | S. cerevisiae deletion strains, locus YNL250W, strain rad50, active compounds read low 0.999 | S. cerevisiae deletion strains, locus YNL271C, strain bni1, active compounds read low 1.01 | S. cerevisiae deletion strains, locus YNL298W, strain CLA4, active compounds read low 1.01 | S. cerevisiae deletion strains, locus YNL307C, strain MCK1, active compounds read low 1.02 | S. cerevisiae deletion strains, locus YNL322C, strain KRE1 (second series), active compounds read low 0.966 | S. cerevisiae deletion strains, locus YNL322C, strain KRE1, active compounds read low 1.01 | S. cerevisiae deletion strains, locus YNR049C, strain mso1, active compounds read low 0.99 | S. cerevisiae deletion strains, locus YNR052C, strain pop2, active compounds read low 1 | S. cerevisiae deletion strains, locus YOL006C, strain TOP1, active compounds read low 1.02 | S. cerevisiae deletion strains, locus YOL012C, strain htz1 0.844 | S. cerevisiae deletion strains, locus YOL147C, strain pex11, active compounds read low 1.01 | S. cerevisiae deletion strains, locus YOR001W, strain rrp6, active compounds read low 0.974 | S. cerevisiae deletion strains, locus YOR061W, strain CKA2, active compounds read low 1 | S. cerevisiae deletion strains, locus YOR069W, strain VPS5, active compounds read low 0.999 | S. cerevisiae deletion strains, locus YOR070C, strain gyp1, active compounds read low 0.991 | S. cerevisiae deletion strains, locus YOR080W, strain dia2, active compounds read low 0.981 | S. cerevisiae deletion strains, locus YOR083W, strain WHI5, active compounds read low 0.989 | S. cerevisiae deletion strains, locus YOR106W, strain vam3, active compounds read low 1.01 | S. cerevisiae deletion strains, locus YOR136W, strain idh2, active compounds read low 1.02 | S. cerevisiae deletion strains, locus YOR144C, strain elg1, active compounds read low 1.01 | S. cerevisiae deletion strains, locus YOR184W, strain ser1, active compounds read low 1.02 | S. cerevisiae deletion strains, locus YOR231W, strain MKK1, active compounds read low 1.03 | S. cerevisiae deletion strains, locus YOR265W, strain rbl2, active compounds read low 1 | S. cerevisiae deletion strains, locus YOR270C, strain vph1, active compounds read low 0.981 | S. cerevisiae deletion strains, locus YOR290C, strain snf2, active compounds read low 0.999 | S. cerevisiae deletion strains, locus YOR316C, strain cot1, active compounds read low 1.01 | S. cerevisiae deletion strains, locus YPL051W, strain arl3, active compounds read low 0.993 | S. cerevisiae deletion strains, locus YPL055C, strain LGE1, active compounds read low 0.992 | S. cerevisiae deletion strains, locus YPL078C, strain atp4, active compounds read low 0.997 | S. cerevisiae deletion strains, locus YPL106C, strain sse1, active compounds read low 0.98 | S. cerevisiae deletion strains, locus YPL240C, strain hsp82, active compounds read low 1 | S. cerevisiae deletion strains, locus YPL241C, strain CIN2, active compounds read low 0.999 | S. cerevisiae deletion strains, locus YPL256C, strain CLN2, active compounds read low 1.01 | S. cerevisiae deletion strains, locus YPR119W, strain clb2, active compounds read low 1.02 | S. cerevisiae deletion strains, locus YPR141C, strain kar3, active compounds read low 1.01 | S. cerevisiae deletion strains, locus YPR163C, strain tif3, active compounds read low 1.02 | S. cerevisiae deletion strains, locus YPR167C, strain met16, active compounds read low 1.01 | S. cerevisiae deletion strains, strain wtn01, active compounds read low 1.01 | S. cerevisiae strains, strain wild type, active compounds read low 0.992
